Assay [1] deals with T1, Aspartate--tRNA(Asp/Asn) ligase (Mycobacterium tuberculosis (strain ATCC 25618 / H37Rv)) (UniProt P9WFW3).
T1 sequence (whole entry): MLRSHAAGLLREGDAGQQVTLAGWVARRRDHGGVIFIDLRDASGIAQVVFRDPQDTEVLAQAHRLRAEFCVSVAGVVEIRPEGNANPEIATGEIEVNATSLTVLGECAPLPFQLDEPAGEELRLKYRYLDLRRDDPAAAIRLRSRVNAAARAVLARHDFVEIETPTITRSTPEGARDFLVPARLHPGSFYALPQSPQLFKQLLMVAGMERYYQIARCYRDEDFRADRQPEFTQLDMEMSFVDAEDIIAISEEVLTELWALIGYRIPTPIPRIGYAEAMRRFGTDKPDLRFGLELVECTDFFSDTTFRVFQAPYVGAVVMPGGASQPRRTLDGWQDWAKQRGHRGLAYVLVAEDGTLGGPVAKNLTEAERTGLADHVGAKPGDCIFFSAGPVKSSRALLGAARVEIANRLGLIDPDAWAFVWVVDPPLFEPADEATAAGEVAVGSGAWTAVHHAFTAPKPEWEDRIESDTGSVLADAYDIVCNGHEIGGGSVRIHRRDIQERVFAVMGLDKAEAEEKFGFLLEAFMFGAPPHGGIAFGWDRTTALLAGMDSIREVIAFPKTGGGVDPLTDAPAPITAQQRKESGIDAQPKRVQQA
In words: Assay for Asp RNA synthetase-1 from Mycobacterium tuberculosis. The settings on record: 30 µM. It counts as functional. Details: scale not given: direction of the effect not stated beside the values.

Assay [2] concerns the target Shiga toxin 2 (Escherichia coli O157:H7) (UniProt P09385+P09386). In words: E. coli 0.157:H7 Shiga Toxin SOP - stx2 screening assay. The settings on record: 30 µM. It counts as functional. Details: scale not given: direction of the effect not stated beside the values.

As for `N#Cc1ccccc1CN1CCCCC1Cn1cncn1` (stereo not given), the results for the Percent Effect in assay [1] and in assay [2] were 0.359% and 25%, respectively.

Take `Cc1cccc(C(=O)N(C)Cc2cc(Br)cs2)n1`: the Percent Effect in assay [1] is -0.0599%; in assay [2] it was -8.77%.

In the case of `CC(C(=O)Nc1ncccn1)N1CCCN(c2nccs2)CC1` (stereo not given), the Percent Effect in assay [1] is 0.767%; in assay [2], -54.2%.

As for `COc1cccc(CN2CCCCCC2c2cccc(C)c2)c1O` (stereo not given), the Percent Effect is -0.481% in assay [1] and -68.7% in assay [2].

Take `Cc1nccc(C(=O)N2CCCN(Cc3cnn(C(C)C)c3)CC2)n1`: the Percent Effect in assay [1] was -2.77%; in assay [2], -13.2%.

As to `CC(=O)c1ccc(N2CCC(CO)(CCOc3ccccc3)CC2)nc1`, the Percent Effect in assay [1] was 0.327%; in assay [2] it was -31.2%.

For the compound `COCCOCc1cccc(NC(=O)N2CCCC2c2ccncc2)c1` (stereo not given), the Percent Effect in assay [1] was -1.56%; in assay [2] it was 18.6%.

`O=C1CC[C@H]2[C@H](CCN2C(=O)C2CCCO2)N1CCN1CCCC1` (stereo not given in full): the Percent Effect in assay [1] was -1.39%; in assay [2], 4.3%.

On to `Cc1cnc(CN2CCCC(c3cc(C(F)(F)F)[nH]n3)C2)cn1` (stereo not given), for which the Percent Effect in assay [1] is -6.86%; in assay [2], 7.14%.

Consider `COc1c(CNC(c2ccc(F)cc2)c2nccn2C)c(C)nn1C` (stereo not given), for which the Percent Effect was -6.01% in assay [1] and -17.1% in assay [2].

Regarding `Fc1cnc(N2CCOC3(CCN(Cc4ccsc4)CC3)C2)nc1`, the figures for the Percent Effect in assay [1] and in assay [2] were 14.1% and -18%, respectively.

For `COCCN1CCC(CNC(=O)C2(c3cc(C)cc(C)c3)CCC2)C1` (stereo not given), the Percent Effect in assay [1] was -0.337%; in assay [2] it was 20.8%.

Consider `COC(=O)c1cccn1C1CCN(Cc2ccccc2)CC1`, for which the Percent Effect in assay [1] was 0.995%; in assay [2] it was -6.65%.

As for `CN(C)C(=O)CCC(=O)NCc1cccnc1-n1cnc2ccccc21`, the Percent Effect in assay [1] is -3.48%; in assay [2], -4.51%.

Take `CC(C)n1ncc2c1NC(=O)CSC2C(C)(C)C` (stereo not given): the Percent Effect is -2.73% in assay [1] and -13.8% in assay [2].

For `CCN(CC(=O)NC(C)C)S(=O)(=O)N1CCCCCC1`, the Percent Effect in assay [1] is -4.33%; in assay [2], -4.09%.

As to `O=C1[C@H]2CN(c3ncccn3)C[C@H]2CN1Cc1ccncc1`, the Percent Effect in assay [1] is 0.211%; in assay [2] it was -21.9%.

On to `Cc1noc(C)c1CN(C)C(=O)NC1CCN(c2ncccn2)CC1`, for which the Percent Effect was determined as 0.9% in assay [1] and 9.61% in assay [2].

On to `O=C1CCC2(CCN(c3ncc(F)cn3)CC2)N1CCN1CCCC1`, for which the Percent Effect in assay [1] is 1.53%; in assay [2] it was -1.87%.

As to `Cc1cnc(CN(C)CC2CCCN2c2cccnn2)cn1` (stereo not given), the results for the Percent Effect in assay [1] and in assay [2] were 2.77% and 7.46%, respectively.

On to `Cc1oc(C)c(C(=O)NCc2cccnc2N(C)C)c1C`, for which the Percent Effect in assay [1] was -2.01%; in assay [2], 35.3%.

`CN(C)C(=O)N1C[C@@H]2CC[C@H](C1)N(Cc1ccc3nsnc3c1)C2`: the Percent Effect in assay [1] is 6.27%; in assay [2], -56.9%.

Consider `c1ccc(-c2nc(CN3CCOC(Cn4cccn4)C3)no2)cc1` (stereo not given), for which the Percent Effect in assay [1] was -1.51%; in assay [2] it was 4.08%.

Consider `Cc1noc(C)c1CN(C)CCC(=O)N1CCc2sccc2C1`, for which the figures for the Percent Effect in assay [1] and in assay [2] were 5.92% and -16%, respectively.

With `Cc1ccc2cc(CNCCCO)c(=O)[nH]c2c1`, the Percent Effect in assay [1] is -1.41%; in assay [2] it was -9.65%.

Consider `CC(O)CC(C)(C)CNC(=O)NCc1cccc(-n2ccnc2)c1` (stereo not given), for which the Percent Effect in assay [1] is 1.43%; in assay [2] it was -7.32%.

`Cc1nc(CCCNC(=O)C2CC(=O)N(C3CC3)C2)sc1C` (stereo not given): the Percent Effect in assay [1] is 3.67%; in assay [2], -28.3%.

On to `Cn1ccc(CN2CCC(CCc3ccc(O)cc3)CC2)cc1=O`, for which the Percent Effect in assay [1] is -1.67%; in assay [2] it was -46.5%.

On to `CCc1ccc(C(=O)N2CCCC(n3cncn3)C2)o1` (stereo not given), for which the Percent Effect in assay [1] is 1.95%; in assay [2], -18.7%.

Consider `Cc1cncc(C(=O)N2CCC(Cn3cc(-c4ccsc4)nn3)CC2)c1`, for which the Percent Effect in assay [1] is -0.792%; in assay [2], -26.5%.

On to `CC(NC(=O)CNCCn1cccn1)c1ccc2c(c1)CCCC2` (stereo not given), for which the Percent Effect in assay [1] was -4.86%; in assay [2], -9.4%.

Regarding `Cc1nc(N2CC[C@@H](NC(=O)c3cnccn3)[C@H](O)C2)c2ccsc2n1`, the Percent Effect in assay [1] is -1.04%; in assay [2], -6.15%.

On to `Cc1nn(C)c(N(C)C)c1CNCc1cccnc1`, for which the Percent Effect is -1.51% in assay [1] and -13% in assay [2].

Take `CC(NC(=O)NCc1ccc(Cl)s1)c1ccccn1` (stereo not given): the figures for the Percent Effect in assay [1] and in assay [2] were -0.451% and -14.6%, respectively.

For the compound `CCC(=O)N1CCCC(c2cc(Nc3ncccn3)nc(C)n2)C1` (stereo not given), the Percent Effect in assay [1] worked out at 1.35%; in assay [2], 12.4%.

As to `OCCC1CN(C2CCC2)CCN1C1CCCC1` (stereo not given), the figures for the Percent Effect in assay [1] and in assay [2] were -1.5% and 7.89%, respectively.

For `CCc1noc(C2CCCCN2C(=O)c2ccoc2C)n1` (stereo not given), the results for the Percent Effect in assay [1] and in assay [2] were -4.38% and -33.6%, respectively.

For the compound `Cc1cnn(CC(C)NCc2nc(-c3ccco3)no2)c1` (stereo not given), the Percent Effect was -4.9% in assay [1] and 2.91% in assay [2].

On to `Cc1ccc(OCC(=O)NS(=O)(=O)c2cccnc2)cc1C`, for which the results for the Percent Effect in assay [1] and in assay [2] were -2.57% and 26.6%, respectively.

Regarding `OCCn1nccc1C1CCN(CCCOc2ccc(F)cc2)CC1`, the Percent Effect was 1.85% in assay [1] and 4.26% in assay [2].

Turning to `CCS(=O)(=O)Nc1ccn(Cc2cccc(Cl)c2)n1`, the Percent Effect was 4.7% in assay [1] and -12.9% in assay [2].

With `CCOc1ccnc(N2CCN(C(=O)c3cc(Cl)c[nH]3)CC2)n1`, the Percent Effect is -2.48% in assay [1] and 18.5% in assay [2].

For the compound `CCCc1cc(C(=O)N2CCCC(n3ccnc3C)C2)[nH]n1` (stereo not given), the Percent Effect was -3% in assay [1] and -5.55% in assay [2].

`c1nc(CCC2CCCN2)cc(N2CCCOCC2)n1` (stereo not given): the values for the Percent Effect in assay [1] and in assay [2] were -5.88% and -10.1%, respectively.

Regarding `Cc1noc(C)c1CNCC1CCN(CC(O)c2ccccc2)CC1` (stereo not given), the Percent Effect in assay [1] is -1.06%; in assay [2], -21.8%.

In the case of `CCN(CC)C(=O)c1ccc(-c2ccsc2)nc1C`, the Percent Effect was -1.17% in assay [1] and -6.7% in assay [2].

Consider `CCc1nc(CN(C)C2CCN(Cc3ccc(C#N)cc3F)C2)no1` (stereo not given), for which the values for the Percent Effect in assay [1] and in assay [2] were -1.38% and 20.3%, respectively.

Consider `CC1CN(CC(=O)NC2CCCC2)CCN1c1ccc2nncn2n1` (stereo not given), for which the Percent Effect is -3.52% in assay [1] and -41.8% in assay [2].

For the compound `O=C(NC1CC1)[C@@H]1CCO[C@@H]2CCN(C3CCOCC3)C[C@@H]21`, the Percent Effect was -3.45% in assay [1] and -22% in assay [2].

As to `O=C(CCNCC(F)(F)F)N1CCC(Nc2cccnn2)CC1`, the Percent Effect in assay [1] is 2.25%; in assay [2], -14.2%.
